Experimental data published in PubChem BioAssay (NCI).
The panel holds about 83,000 compounds, 20% with a hit somewhere; the sample as a whole holds those more often.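 Single-concentration screen, 48 h exposure, 96-well plates. Endpoint: percent growth. Below 10 = active.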 Unmarked numbers belong to inactive results. Calls of active or inactive are those of the source.

How the values were obtained:
Assay in all cases: NCI-60 one-dose screen, 48 h (100 = growth as untreated, 0 = no growth, -100 = all killed)
DU-145 prostate = settings: 10 µM unless noted
MALME-3M melanoma = settings: 10 µM unless noted
MDA-MB-231 breast = settings: 10 µM unless noted
RXF 393 renal = settings: 10 µM unless noted
SF-268 CNS = settings: 10 µM unless noted
SF-295 CNS = settings: 10 µM unless noted
SF-539 CNS = settings: 10 µM unless noted
M14 melanoma = settings: 10 µM unless noted
HCT-15 colon = settings: 10 µM unless noted
HT29 colon = settings: 10 µM unless noted
SNB-75 CNS = settings: 10 µM unless noted
SNB-19 CNS = settings: 10 µM unless noted
U251 CNS = settings: 10 µM unless noted
PC-3 prostate = settings: 10 µM unless noted
SK-MEL-5 melanoma = settings: 10 µM unless noted
UACC-62 melanoma = settings: 10 µM unless noted
LOX IMVI melanoma = settings: 10 µM unless noted
SK-MEL-28 melanoma = settings: 10 µM unless noted
UACC-257 melanoma = settings: 10 µM

| SMILES | growth (DU-145 prostate) | growth (MALME-3M melanoma) | growth (MDA-MB-231 breast) | growth (RXF 393 renal) | growth (SF-268 CNS) | growth (SF-295 CNS) | growth (SF-539 CNS) | growth (M14 melanoma) | growth (HCT-15 colon) | growth (HT29 colon) | growth (SNB-75 CNS) | growth (SNB-19 CNS) | growth (U251 CNS) | growth (PC-3 prostate) | growth (SK-MEL-5 melanoma) | growth (UACC-62 melanoma) [%] | growth (LOX IMVI melanoma) | growth (SK-MEL-28 melanoma) [%] | growth (UACC-257 melanoma) |
| --- | --- | --- | --- | --- | --- | --- | --- | --- | --- | --- | --- | --- | --- | --- | --- | --- | --- | --- | --- |
| Cn1cc(-c2nn3cc(-c4cccnc4)nc3s2)c2cc(F)ccc21 | 98.1% | 70.3% | 67% | 103% | 112% | 92.5% | 80.3% | 84.8% | 60% | 67.1% | 86.9% | 84.7% | 96.8% | 79.4% | 94.3% | 62.2 | 85.7% | 81.7 |  |
| COc1cc2c3c(n(CCCNCC4CC4)c(=O)c2cc1OC)-c1cc2c(cc1C3=O)OCO2 | -52.9% (active) | 71.1% | -73.6% (active) | 43.9% | 45.6% | 22.3% | -88% (active) | 31.9% | -72.2% (active) | -70.6% (active) | 66.8% | 42.3% | -95.7% (active) | 40% | 53.2% | 45.7 | -77.7% (active) | 89.7 |  |
| C=C1C(=O)O[C@@H]2C[C@@H](C)CCC(=O)[C@](C)(OC(C)=O)C[C@H](OC(=O)/C(C)=C\C)[C@@H]12 | 37.2% | 85.5% | 50.4% | 51.3% | 96.1% | 97.5% | 72.3% | 82.4% | 60.9% | 52.5% | 80.6% | 90.6% | 88.8% | 79.1% |  |  | 54.8% |  | 73.4% |
| Cn1cc(-c2nn3c(=O)cc(-c4ccccc4)nc3s2)c2cc(F)ccc21 | 66.6% | 22.7% | 58.3% | 45.9% | 78.4% | 34.7% | 49.9% | 46.6% | 29.6% | 33.3% | 30.9% | 65.6% | 48.5% | 34.8% | 43.8% | 33.9 | 59.3% | 45.2 |  |
| COc1ccc2c(C3=C(c4c[nH]c5ccccc45)C(=O)N(O)C3=O)coc2c1 | 103% | 94.8% | 78.3% | 105% | 101% | 103% | 93.3% | 94.4% |  | 95.4% | 105% | 95.1% | 98% | 81.2% | 94.5% | 80.4 | 52.2% | 110 |  |
| COc1ccc(-c2no[n+]([O-])c2Nc2ccccc2Br)cc1 | 106% | 88% | 81.5% | 102% | 92.4% | 106% | 93.9% | 89.3% | 97.1% | 119% | 92% | 89.5% | 95% | 76.8% | 93.5% | 71.6 | 95.6% | 99.8 |  |
| C=C1C(=O)O[C@@H]2/C=C(/C)C3=CC(=O)[C@@](C)(C[C@H](OC(=O)/C(C)=C\C)[C@@H]12)O3 | 8.26% (active) | -22.9% (active) | -16.8% (active) | -65% (active) | 30.2% | 55.9% | -19.4% (active) | -27.6% (active) | -2.86% (active) | -38.7% (active) | 44.4% | 64.4% | 28.8% | 36.6% |  |  | -44.8% (active) |  | -36.2% (active) |
| COc1cc2c3c(n(CCCNC4CCCC4)c(=O)c2cc1OC)-c1cc2c(cc1C3=O)OCO2 | -78.5% (active) | -75% (active) | -76.6% (active) | 49.7% | -42.7% (active) | -76.8% (active) | -85.4% (active) | -88.9% (active) | -68.6% (active) | -55.1% (active) | 84.9% | 46.2% | -87.9% (active) | -84.7% (active) | 95% | 74 | -82.3% (active) | 95.8 |  |
| COc1ccc([C@H]2[C@H](O)C(=O)N2c2cc(OC)c(OC)c(OC)c2)cc1O | 17.4% | 59.7% | 28.3% | 21.3% | 50.1% | 2.84% (active) | -16.3% (active) | 7.13% (active) | 1.4% (active) | -18.4% (active) | 45.3% | 29% | 1.09% (active) | 8.59% (active) |  | 27.9 | 17.1% | 62 |  |
| COc1ccc2c(c1)c(-c1nn3c(=O)cc(-c4ccccc4)nc3s1)cn2C | 63.8% | 35.5% | 55.3% | 35.4% | 64.9% | 28.8% | 16% | 35.4% | 34.7% | 10.5% | 14.9% | 39.1% | 26.8% | 32.4% | 38.7% | 24.2 | 37.9% | 51.5 |  |
| O=C1c2c(c3c4ccc(Br)cc4oc3c3[nH]c4ccccc4c23)C(=O)N1CCO | 35% | 65.4% | 65.1% | 57.1% | 49.2% | 20.8% | 17.1% | 29.8% | 53% | 58.3% | 88.7% | 32.8% | 23.5% | 51.6% | 17.3% | 23.5 | 7.54% (active) | 70.2 |  |
| O=c1cc(-c2ccccc2)nc2sc(-c3c[nH]c4ccc(Br)cc34)nn12 | 103% | 104% | 89.8% | 104% | 102% | 99.8% | 96.3% | 105% | 91.6% | 102% | 108% | 88.4% | 100% | 85.4% | 98.9% | 87.4 | 102% | 93.9 |  |
| CC1OC(O[C@@H]2[C@H](O)C(CO)OC(O[C@H]3COC(O[C@H]4CC[C@]5(C)[C@H]6CC[C@]78OC[C@@]9(CC[C@](C)(C=O)C[C@H]97)C(=O)C[C@@]8(C)[C@]6(C)CC[C@H]5C4(C)C)[C@@H](O)[C@@H]3O)[C@H]2OC2OC[C@@H](O)[C@@H](O)[C@@H]2O)[C@@H](O)[C@@H](O)[C@H]1O (stereo partly drawn) | 108% | 98.2% | 79.7% | 87.4% | 95.9% | 89.9% | 99.8% | 96.9% | 95.8% | 97.1% | 81.4% | 90.2% | 95.8% | 81.4% |  |  | 88.1% |  | 95.3% |
| COc1ccc([C@@H]2[C@@H](O)C(=O)N2c2cc(OC)c(OC)c(OC)c2)cc1 | 12.7% | 49.9% | 30.4% | 24% | 46.9% | 19.8% | -7.72% (active) | 12.5% | 12.4% | 1.28% (active) | 50.7% | 31.6% | 4.38% (active) | 16.2% | -28.6% (active) | 20.3 | 16.3% | 61 |  |
| COc1ccc(-c2oc3cc(O)cc(O)c3c(=O)c2OC)cc1O | 15.7% | 68.8% | 32.7% | -29.9% (active) | 45.2% | -24.1% (active) | -34.6% (active) | 28.3% | 33.2% | 57% | -24.3% (active) | 28.2% | 15.6% | 24.1% |  |  | 36.8% |  | 78.8% |
| C=C(C)C(=O)O[C@H]1C[C@@]2(C)OC(=CC2=O)/C(CO)=C\[C@H]2OC(=O)C(=C)[C@H]12 | -25.2% (active) | -68.8% (active) | -54% (active) | -67.6% (active) | -13.8% (active) | 32.6% | -82.9% (active) | -34% (active) | -19.5% (active) | -12.2% (active) | -0.788% (active) | 42.2% | -17.7% (active) | -3.05% (active) |  |  | -94.1% (active) |  | -34% (active) |
| CC1OC(O[C@@H]2[C@H](O)C(CO)OC(O[C@H]3COC(O[C@H]4CC[C@]5(C)[C@H]6CC[C@]78OC[C@@]9(CCC(C)(C)C[C@H]97)[C@H](O)C[C@@]8(C)[C@]6(C)CC[C@H]5C4(C)C)[C@@H](OC4OC(CO)[C@@H](O)[C@@H](O)[C@@H]4O)[C@@H]3O)[C@H]2OC2OC[C@@H](O)[C@@H](O)[C@@H]2O)[C@@H](O)[C@@H](O)[C@H]1O (stereo partly drawn) | -79.7% (active) | -70.6% (active) | -72.2% (active) | -92% (active) | -65.9% (active) | -92.3% (active) | -80.5% (active) | -80.7% (active) | -52.8% (active) | -79% (active) | -87.1% (active) | -69.2% (active) | -86.8% (active) | -85.4% (active) |  |  | -82.7% (active) |  | -76.2% (active) |
| C=CCn1c(SCC(=O)Nc2cccc(C(=O)/C=C/c3ccc(OC)c(OC)c3)c2)nc2ccccc2c1=O | 95.2% | 84.7% | 89.7% | 87.9% | 89.1% | 104% | 90.3% | 114% |  | 95% | 83.7% | 77.2% | 76.6% | 79.7% | 97.6% | 74.9 | 79.5% | 102 | 108% |
| Cn1cc(-c2nn3cc(-c4cccnc4)nc3s2)c2ccccc21 | 58.3% | 22.5% | 31.7% | 54.3% | 66.7% | 40.7% | 26.5% | 14.5% | 12.5% | 11.2% | 31.4% | 42.6% | 26.6% | 35.8% | 11.1% | 31.1 | 37.9% | 50.7 |  |
